About 83,000 compounds went through this panel and 20% of them were active in at least one assay; those are over-represented in the sample as a whole.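 Percent growth is the endpoint: 0 to 100 indicates growth inhibition (40 means 60% inhibition), 0 means no net growth, and negative values indicate cell death.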 The source made the active and inactive calls. How the source made its calls: active means growth percent below 10; inactive means the rest.
What was measured:
Experiment in all cases: NCI-60 one-dose screen, 48 h (100 = growth as untreated, 0 = no growth, -100 = all killed)
Conditions in all cases: 10 µM unless noted
NCI-H23 lung = system: NCI-H23 lung
NCI-H226 lung = system: NCI-H226 lung
NCI-H322M lung = system: NCI-H322M lung
HOP-62 NSCLC = system: HOP-62 NSCLC
NCI-H460 lung = system: NCI-H460 lung
HOP-92 NSCLC = system: HOP-92 NSCLC
NCI-H522 lung = system: NCI-H522 lung
A549/ATCC NSCLC = system: A549/ATCC NSCLC
786-0 renal = system: 786-0 renal
COLO 205 colon = system: COLO 205 colon
DU-145 prostate = system: DU-145 prostate
K-562 leukemia = system: K-562 leukemia
MALME-3M melanoma = system: MALME-3M melanoma
MDA-MB-231 breast = system: MDA-MB-231 breast
RXF 393 renal = system: RXF 393 renal
SF-268 CNS = system: SF-268 CNS
SF-295 CNS = system: SF-295 CNS
SF-539 CNS = system: SF-539 CNS
UACC-257 melanoma = system: UACC-257 melanoma
M14 melanoma = system: M14 melanoma

Measured: growth

C/C(=N\N=C1/C(=O)Nc2ccccc21)c1ccc2c(c1)Nc1ccccc1S2
inactive: NCI-H23 lung 34.8% | NCI-H226 lung 56.3% | NCI-H322M lung 71.3% | HOP-62 NSCLC 82.9% | NCI-H460 lung 43.8% | HOP-92 NSCLC 82.7% | NCI-H522 lung 43.7% | A549/ATCC NSCLC 66.9% | 786-0 renal 71.4% | COLO 205 colon 52.6% | DU-145 prostate 53.2% | K-562 leukemia 31.8% | MALME-3M melanoma 35.5% | MDA-MB-231 breast 39% | RXF 393 renal 96.1% | SF-268 CNS 55.3% | SF-295 CNS 57.8% | SF-539 CNS 71.7% | UACC-257 melanoma 27.5% | M14 melanoma 65%

NS(=O)(=O)c1ccc(NNC(=O)CCC(=O)c2ccccc2)cc1
inactive: NCI-H23 lung 105% | NCI-H226 lung 100% | NCI-H322M lung 109% | HOP-62 NSCLC 100% | NCI-H460 lung 107% | HOP-92 NSCLC 93.3% | NCI-H522 lung 89.1% | A549/ATCC NSCLC 103% | 786-0 renal 98.4% | COLO 205 colon 118% | DU-145 prostate 114% | K-562 leukemia 71.6% | MALME-3M melanoma 107% | MDA-MB-231 breast 99.3% | RXF 393 renal 119% | SF-268 CNS 95.8% | SF-295 CNS 99.4% | SF-539 CNS 103% | UACC-257 melanoma 103% | M14 melanoma 104%

COc1ccc(-c2nc(SCC(C)C)nc(NCCc3c[nH]c4ccccc34)c2C#N)cc1
active: RXF 393 renal -8.09%
inactive: NCI-H23 lung 73.9% | NCI-H226 lung 45.1% | NCI-H322M lung 87.7% | HOP-62 NSCLC 55.2% | NCI-H460 lung 36.6% | HOP-92 NSCLC 50.3% | NCI-H522 lung 62.5% | A549/ATCC NSCLC 76.6% | 786-0 renal 56.6% | COLO 205 colon 76.1% | DU-145 prostate 77.2% | K-562 leukemia 33.1% | MALME-3M melanoma 87.3% | MDA-MB-231 breast 36.5% | SF-268 CNS 58.1% | SF-295 CNS 45% | SF-539 CNS 48% | UACC-257 melanoma 98.1%

O=C(c1ccc(OCCN2CCOCC2)cc1)C1[C@H](c2ccc(Cl)cc2)[C@@H](c2ccccc2)NC12C(=O)Nc1ccc(Br)cc12 (some centres not stated)
active: NCI-H460 lung 6.73% | HOP-92 NSCLC -15.1% | 786-0 renal -4.29% | COLO 205 colon -39.3% | K-562 leukemia 1.09% | RXF 393 renal -1.59%
inactive: NCI-H23 lung 26.1% | NCI-H226 lung 44% | NCI-H322M lung 53.8% | HOP-62 NSCLC 60.6% | NCI-H522 lung 10.3% | A549/ATCC NSCLC 17.6% | DU-145 prostate 41.6% | MALME-3M melanoma 56.3% | MDA-MB-231 breast 18.2% | SF-268 CNS 39.6% | SF-295 CNS 21.8% | SF-539 CNS 35% | UACC-257 melanoma 39.7%

O=C(COc1ccc(NC(=O)Nc2ccc(Cl)cc2)cc1)N/N=C/c1ccccc1
active: NCI-H23 lung -94.5% | NCI-H226 lung -89.2% | NCI-H322M lung -40.4% | HOP-62 NSCLC -84.6% | NCI-H460 lung -79.3% | HOP-92 NSCLC -77.9% | NCI-H522 lung -83.5% | A549/ATCC NSCLC -78.3% | 786-0 renal -82% | COLO 205 colon -66.5% | DU-145 prostate -23.9% | K-562 leukemia -15.2% | MALME-3M melanoma -90.8% | MDA-MB-231 breast -87.9% | RXF 393 renal -85.2% | SF-268 CNS -55.2% | SF-295 CNS -96.6% | SF-539 CNS -95.3% | UACC-257 melanoma -36.6% | M14 melanoma -66.1%

Cc1ccccc1[C@H]1C(C(=O)c2ccc(Cl)cc2)C2(N[C@@H]1c1ccccc1)C(=O)Nc1ccccc12 (some centres not stated)
inactive: NCI-H322M lung 16.6%
active: NCI-H23 lung -52% | NCI-H226 lung -55.2% | HOP-62 NSCLC -48.2% | NCI-H460 lung -45.5% | HOP-92 NSCLC -50.4% | NCI-H522 lung -48.1% | A549/ATCC NSCLC -21.7% | 786-0 renal -41.5% | COLO 205 colon -74.5% | DU-145 prostate -34.4% | K-562 leukemia -21% | MALME-3M melanoma -64.7% | MDA-MB-231 breast -60.4% | RXF 393 renal -66% | SF-268 CNS -12.5% | SF-295 CNS -19% | SF-539 CNS -69.5% | UACC-257 melanoma -16.4%

CC(C)Sc1nc(NCCc2c[nH]c3ccccc23)c(C#N)c(-c2ccccc2)n1
inactive: NCI-H23 lung 17.9% | NCI-H226 lung 33.8% | NCI-H322M lung 85.4% | HOP-62 NSCLC 31.9% | NCI-H522 lung 25.4% | A549/ATCC NSCLC 39.6% | COLO 205 colon 11.9% | DU-145 prostate 42.5% | MALME-3M melanoma 55.8% | SF-268 CNS 45% | SF-539 CNS 40.8% | UACC-257 melanoma 86.4% | M14 melanoma 42.7%
active: NCI-H460 lung 6.33% | HOP-92 NSCLC 4.4% | 786-0 renal 1.53% | K-562 leukemia 8.87% | MDA-MB-231 breast -17.3% | RXF 393 renal -27.6% | SF-295 CNS -14.3%

CCCSc1nc(NCCc2c[nH]c3ccccc23)c(C#N)c(-c2ccc(OC)cc2)n1
active: RXF 393 renal -17.3%
inactive: NCI-H23 lung 73.7% | NCI-H226 lung 50.7% | NCI-H322M lung 89% | HOP-62 NSCLC 64.5% | NCI-H460 lung 19% | HOP-92 NSCLC 64.7% | NCI-H522 lung 43.8% | A549/ATCC NSCLC 53.3% | 786-0 renal 31.9% | COLO 205 colon 61.3% | DU-145 prostate 62.2% | K-562 leukemia 23.5% | MALME-3M melanoma 83.1% | MDA-MB-231 breast 41.2% | SF-268 CNS 57.4% | SF-295 CNS 29.7% | SF-539 CNS 50.6% | UACC-257 melanoma 89.8% | M14 melanoma 63.5%

— PubChem BioAssay (NCI)
